This is an account of results in PubChem BioAssay AID1508625 (Wald Lab, School of Medicine, Case Western Reserve …, 2021).

A short description of this test: small molecules boosting NK-mediated OVCAR3 lysis – imaging, primary NK cells, calcein-AM imaging, primary screen (AID 1508625).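 Also: compound given to NK cells 16 h before adding targets at 1.5 to 1 ratio.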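 As to z-score: more negative robust z means stronger NK killing of tumor cells.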 As to conditions: OVCAR3 lysis by primary NK cells, at 5 µM; z-score: measured here: robust Z-score, single-point normalisation.

As to `COc1ccc(-c2coc3c(C)c4oc(=O)c5c(c4cc23)CCC5)cc1`, the corrected activity, negative = more killing was -3.7% and the z-score is -1.1.
For `CCOC(=O)c1ccc2c(c1)[C@@H]1C=CC[C@@H]1[C@H](c1ccccc1Br)N2`, in that order: 3.06% and 0.914.
The matching figures for `c1cc2c(cc1Nc1nc(-c3ccc(C4CCCCC4)cc3)cs1)OCO2`: 0.134% and 0.0696.
The matching figures for `CCOC(=O)c1cnc(SCc2ccccc2Cl)nc1N`: -1.75% and -0.473.
In the case of `COc1ccc(-n2c(=S)[nH]c3cc(C(=O)N4CCOCC4)ccc3c2=O)cc1`, the corrected activity, negative = more killing was -10.1% and the z-score is -3.21.
The matching figures for `CC(=O)c1ccc(NC(=O)c2ccc(C)c([N+](=O)[O-])c2)cc1`: -3.69% and -1.31.
For `CCOc1ccc(NS(=O)(=O)c2ccc3[nH]cc(C(=O)NCC4CCCO4)c(=O)c3c2)cc1` (stereo not given), in that order: -2.15% and -0.527.
For `CCOc1cc(C(=S)N2CCCCC2)ccc1OC(=O)c1ccc(OC)cc1`, in that order: -5.85% and -2.2.
Consider `CCC(C)N1C(=O)c2ccccc2C1C(=O)NC1CCCCCC1` (stereo not given), for which the corrected activity, negative = more killing was -6.27% and the z-score is -1.78.
For `CCC(Sc1nc(C)cc(C)n1)C(=O)Nc1nnc(C)s1` (stereo not given), in that order: -9.03% and -2.8.
